Hits are enriched below; roughly 9.6% of the tested compounds scored in any of these assays.
PostGolgi yeast: growth inhibition of a yeast mutant, post-Golgi transport screen | post-Golgi transport phenotypic cell assay | inhibition, % at 10 µM | 0.9% of 98,000 active;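 further: yeast cells grown in 1536-well plates; yeast grown about 18 h at 30C before absorbance read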
Cav3 T inh: human Cav3.2 channel inhibition, primary screen | O95180 | 4% of 100,000 active | B-score at 10 µM | Cav3.2-expressing cells, Fluo-4 calcium fluorescence FDSS; active compounds read low | AID 449739;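 active means single-dose well whose peak fluorescence ratio is a statistical outlier from its plate by either plate-standardised score or position-corrected B-score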
PostGolgi ctrl: inhibits growth of the yeast control strain. efflux-deficient yeast background strain, growth absorbance A615, 16 h. inhibition, % at 10 µM. 5% of 98,000 active. AID 738
PLAP activator: activators of human placental alkaline phosphatase; P05187; purified PLAP enzyme, luminescent substrate read-out; active compounds read high; activation fold at 20 µM; 1.2% of 96,000 active; AID 696; in the data active means activation fold above about 2
Target sequence (P05187 whole entry, looked up): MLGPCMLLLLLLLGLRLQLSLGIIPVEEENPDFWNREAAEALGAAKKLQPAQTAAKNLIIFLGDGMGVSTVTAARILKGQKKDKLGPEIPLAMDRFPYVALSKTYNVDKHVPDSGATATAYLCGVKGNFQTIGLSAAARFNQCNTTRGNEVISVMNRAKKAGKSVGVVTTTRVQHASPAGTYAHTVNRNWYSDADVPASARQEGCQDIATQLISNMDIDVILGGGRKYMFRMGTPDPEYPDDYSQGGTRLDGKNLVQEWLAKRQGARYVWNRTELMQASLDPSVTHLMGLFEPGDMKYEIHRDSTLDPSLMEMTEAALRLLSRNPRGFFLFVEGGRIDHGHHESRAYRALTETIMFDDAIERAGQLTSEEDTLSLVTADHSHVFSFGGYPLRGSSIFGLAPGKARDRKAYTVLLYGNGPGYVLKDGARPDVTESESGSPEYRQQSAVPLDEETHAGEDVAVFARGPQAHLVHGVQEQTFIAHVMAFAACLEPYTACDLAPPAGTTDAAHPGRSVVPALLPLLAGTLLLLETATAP
DAT uptake mod: changed human dopamine transporter uptake under cocaine IC80 | Q01959 | LLC-PK1 hDAT cells, [14C]-dopamine uptake with cocaine IC80; actives deviate in either direction | B-score at 10 µM | 1.3% of 110,000 active | AID 449768;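 active means Z score or B-score, a plate-position-corrected score, falls beyond the plate's 99.7% confidence bounds, in either direction; inactive means both scores lie inside the 99.7% bounds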
Hits are given with their value. Unless noted, no stated cut-off is given here; in the data, active means inhibition above about 30%; inactive means the rest.

Screening OC(CN1CCN(c2ccccn2)CC1)Cn1c2ccc(Cl)cc2c2cc(Cl)ccc21 (stereo not given) returned PostGolgi yeast 97, Cav3 T inh inactive, PostGolgi ctrl 97, PLAP activator inactive and DAT uptake mod inactive.
Screening CC(C)CCNC(=O)C(c1ccco1)N(Cc1cccs1)C(=O)Cn1nnc2ccccc21 (stereo not given) returned PostGolgi yeast inactive, Cav3 T inh -4.7, PostGolgi ctrl inactive, PLAP activator inactive and DAT uptake mod inactive.
Screening CCOC(=O)C1=C(O)/C(=C\c2ccc(CNC(=O)C(=O)Nc3ccc(C)c(C)c3)o2)N=C1C returned PostGolgi yeast inactive, PostGolgi ctrl inactive and PLAP activator inactive.
CCOC(=O)c1cnc(Nc2nc3ccccc3o2)nc1CN1CCN(C)CC1 was read as PostGolgi yeast inactive, PostGolgi ctrl inactive and PLAP activator 2.
For CC(C)(C)NCC1(CO)SC(N)=NC1=O (stereo not given) the results were PostGolgi yeast inactive, Cav3 T inh inactive, PostGolgi ctrl inactive, PLAP activator inactive and DAT uptake mod inactive.
For O=C(Cc1ccccc1)NC(Nc1ccccc1)C(Cl)(Cl)Cl (stereo not given) the results were PostGolgi yeast inactive, Cav3 T inh -4.2, PostGolgi ctrl inactive, PLAP activator inactive and DAT uptake mod inactive.
Screening Cc1c(=O)n(OCc2ccccc2F)c2ccccc2[n+]1[O-] returned PostGolgi yeast inactive, Cav3 T inh inactive, PostGolgi ctrl inactive, PLAP activator inactive and DAT uptake mod inactive.
For N#Cc1c(N2CCOCC2)nc(N2CCCCC2)c2c1CCN(C1CCCCC1)C2 the results were PostGolgi yeast inactive, Cav3 T inh inactive, PostGolgi ctrl inactive, PLAP activator 2 and DAT uptake mod inactive.
For Cc1nnc(SCC(=O)Nc2nsc(-c3ccc(C(C)(C)C)cc3)n2)s1 the results were PostGolgi yeast inactive, Cav3 T inh -7.6, PostGolgi ctrl 62, PLAP activator inactive and DAT uptake mod inactive.
Screening CN1CCc2c(n(CC(O)CN3C(=O)c4ccccc4S3(=O)=O)c3ccccc23)C1=O (stereo not given) returned PostGolgi yeast inactive, Cav3 T inh inactive, PostGolgi ctrl inactive and DAT uptake mod inactive.
For Cc1ccc(C(c2nnnn2C2CCCC2)N2CCN(c3nc4ccccc4s3)CC2)cc1 (stereo not given) the results were Cav3 T inh -8.07 and DAT uptake mod inactive.
For CCN(CC)C(=O)CSc1nc(O)c(Cc2ccccc2)c(=O)n1-c1ccccc1 the results were PostGolgi yeast inactive, Cav3 T inh inactive, PostGolgi ctrl inactive, PLAP activator inactive and DAT uptake mod inactive.
For CCOC(=O)c1c(C)sc2c1N(C(=O)CN(CC)CC)c1cc(Cl)ccc1S2 the results were PostGolgi yeast inactive, PostGolgi ctrl inactive, PLAP activator inactive and DAT uptake mod inactive.
`COc1ccc(OCc2nc(N)nc(Nc3cccc(C)c3C)n2)cc1` gave PostGolgi yeast inactive, Cav3 T inh inactive, PostGolgi ctrl inactive, PLAP activator inactive and DAT uptake mod inactive.
Cc1ccc(-c2csc3nnc(SCC(=O)N4CCN(Cc5ccccc5)CC4)n23)cc1 was read as PostGolgi yeast inactive, Cav3 T inh inactive, PostGolgi ctrl inactive, PLAP activator inactive and DAT uptake mod inactive.
`Cc1ccc2c(c1)c1c3n2CCN(C(=O)C2CC2)C3CCC1` (stereo not given) gave PostGolgi yeast inactive, Cav3 T inh inactive, PostGolgi ctrl inactive, PLAP activator inactive and DAT uptake mod inactive.
For Cc1ccc(N2C(=O)N(CC(=O)NC(c3ccccc3)c3ccccc3)C(=O)C2C)cc1 (stereo not given) the results were PostGolgi yeast inactive, Cav3 T inh -10, PostGolgi ctrl inactive, PLAP activator inactive and DAT uptake mod inactive.
O=C(Nc1cccc(F)c1)C1CCN(c2nnnn2-c2ccccc2)CC1 was read as PostGolgi yeast inactive, Cav3 T inh -7.5, PostGolgi ctrl inactive, PLAP activator inactive and DAT uptake mod inactive.
Screening CN1CCN(C(=O)c2cc3c(n(-c4ccccc4)c2=O)CC(C)(C)CC3=O)CC1 returned PostGolgi yeast inactive, Cav3 T inh inactive, PostGolgi ctrl inactive, PLAP activator inactive and DAT uptake mod inactive.
Screening Cc1noc(C)c1COC(=O)c1cc(C)n(-c2ccccc2)c1C returned PostGolgi yeast inactive, Cav3 T inh -4.9, PostGolgi ctrl inactive, PLAP activator inactive and DAT uptake mod inactive.
c1ccc2c(c1)OCC(c1csc3ncnc(N4CCCC4)c13)O2 (stereo not given) was read as PostGolgi yeast inactive, Cav3 T inh -5.1, PostGolgi ctrl inactive, PLAP activator inactive and DAT uptake mod inactive.
For O=C(CC(=O)c1ccccc1O)c1ccc(F)cc1 the results were PostGolgi yeast inactive, Cav3 T inh inactive, PostGolgi ctrl 58, PLAP activator inactive and DAT uptake mod inactive.
O=c1cc2c(nn1Cc1cccc(Cl)c1)-c1ccccc1CC2 was read as PostGolgi yeast inactive, Cav3 T inh inactive, PostGolgi ctrl 76, PLAP activator inactive and DAT uptake mod inactive.
`O=C(Nc1ncnc2c1ncn2C1OC(COC(=O)c2ccccc2)C(F)C1O)c1ccccc1` (stereo not given) gave PostGolgi yeast inactive, Cav3 T inh inactive, PostGolgi ctrl inactive, PLAP activator inactive and DAT uptake mod inactive.
`CNC(=O)c1cc2cc(Cl)cc(OC)c2oc1=O` gave Cav3 T inh inactive and DAT uptake mod inactive.
CCOc1ccc(NC(=O)N(C2CCCCC2)C(C)c2cccnc2)cc1 (stereo not given) was read as PostGolgi yeast 63, Cav3 T inh inactive, PostGolgi ctrl inactive, PLAP activator inactive and DAT uptake mod inactive.
`O=C(Cn1nnc2ccccc21)NCc1ccccc1` gave PostGolgi yeast inactive, Cav3 T inh inactive, PostGolgi ctrl inactive, PLAP activator inactive and DAT uptake mod -8.5.
For CC(C)(C)c1csc(NC(=O)c2ccc3nccnc3c2)n1 the results were PostGolgi yeast inactive, Cav3 T inh inactive, PostGolgi ctrl inactive, PLAP activator inactive and DAT uptake mod inactive.
`Cc1ccc(NC(=O)COc2ccc3oc4c(c3c2)CCCC4)nc1` gave PostGolgi yeast inactive, Cav3 T inh inactive, PostGolgi ctrl inactive, PLAP activator inactive and DAT uptake mod inactive.
CSc1cc(-c2ccc(Cl)cc2)c(C(=O)N2CCCC2)s1 was read as PostGolgi yeast inactive, Cav3 T inh -4.4, PostGolgi ctrl inactive, PLAP activator inactive and DAT uptake mod inactive.
For CCOC(=O)Cn1c(=NC(=O)CSC(C)=O)sc2cc(F)ccc21 the results were PostGolgi yeast inactive, Cav3 T inh -7.5, PostGolgi ctrl inactive, PLAP activator inactive and DAT uptake mod inactive.
Screening COC(=O)Cn1c(=NC(=O)CSC(C)=O)sc2ccccc21 returned PostGolgi yeast inactive, Cav3 T inh -6.2, PostGolgi ctrl inactive, PLAP activator inactive and DAT uptake mod inactive.
CCS(=O)(=O)N1CCN(S(=O)(=O)c2ccccc2)CC1 was read as PostGolgi yeast inactive, Cav3 T inh inactive, PostGolgi ctrl inactive, PLAP activator inactive and DAT uptake mod -9.6.
Screening Cc1ccc(S(=O)(=O)Cn2nnnc2CN2CCCC3(CCCCC3)C2)cc1 returned PostGolgi yeast inactive, Cav3 T inh inactive, PostGolgi ctrl inactive, PLAP activator inactive and DAT uptake mod inactive.
For CCCC(=O)NC(=S)Nc1cccc(Cl)c1N1CCCCC1 the results were PostGolgi yeast inactive, Cav3 T inh -5, PostGolgi ctrl inactive, PLAP activator inactive and DAT uptake mod inactive.
Screening COCCCNC(=O)C(=O)NCCCOC(C)C returned PostGolgi yeast inactive, Cav3 T inh inactive, PostGolgi ctrl inactive, PLAP activator inactive and DAT uptake mod inactive.
